Assay results as given in PubChem BioAssay (NCI).
This is part of a sample that, as a whole, favours compounds with a hit. Of some 83,000 tested, about 20% had one in any assay.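 The endpoint reported here, percent growth, reads 100 for growth as untreated, 0 for no net growth and -100 for all cells dead.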 A number with no mark means an inactive call. The source made the active and inactive calls. The calls were made as follows: active = growth percent below 10; inactive = the rest.

Test system: NCI-H23 lung
Assay: NCI-60 one-dose screen, 48 h (100 = growth as untreated, 0 = no growth, -100 = all killed)
Conditions: 10 µM unless noted

| Structure (SMILES) | growth |
| --- | --- |
| C=CCC(=O)N[C@H](/C=C/C(=O)O)Cc1ccc(-c2cc(Cl)cc(Cl)c2)cc1 | 92.7% |
| CCN1CCN(c2cc(C)nc(N(CCCNc3ccnc4cc(Cl)ccc34)Cc3cccs3)n2)CC1 | 49% |
| COC(=O)CCCNc1c(-c2c(O)c(O)cc3c(O)c(-c4c(C)cc5c(-c6nc7ccccn7c6NCCCC(=O)OC)c(O)c(O)cc5c4O)c(C)cc23)nc2ccccn12 | 6.48% (active) |
| Cn1ncc(Cl)c1-c1cc(C(=O)N[C@H](CN)Cc2ccc(F)c(F)c2)oc1Cl | 11.3% |
| O=c1[nH]c(N2CCOCC2)nc2scc(-c3ccccc3)c12 | 87.2% |
| Cc1cc2c(-c3nc4ccccn4c3NC3CCCCC3)c(O)c(O)cc2c(O)c1-c1c(C)cc2c(-c3nc4ccccn4c3NC3CCCCC3)c(O)c(O)cc2c1O | 30.7% |
| CC(C)C1CCC(C)C(C2(C#N)C(N)=NC(N)=C2C#N)C1=O (centres undefined) | 92.3% |
| Cc1cc(N2CCCC2)nc(N(CCCNc2ccnc3cc(Cl)ccc23)Cc2ccc3c(c2)OCO3)n1 | 20.9% |
| [2H]C1([2H])[C@H](C)O[C@H](C)C([2H])([2H])N1c1ccc(NC(=O)c2cccc(-c3ccc(OC(F)(F)F)cc3)c2C)cn1 | 58.5% |
| Cc1cc2c(-c3nc4ccccn4c3NC34CC5CC(CC(C5)C3)C4)c(O)c(O)cc2c(O)c1-c1c(C)cc2c(-c3nc4ccccn4c3NC34CC5CC(CC(C5)C3)C4)c(O)c(O)cc2c1O | -1.87% (active) |
| CC[C@H](Nc1ncnc2nc[nH]c12)c1nc2cccc(F)c2c(=O)n1-c1ccccc1 | 93% |
| COC(=O)C1=C(C(=O)OC)C23C=C(C)C1C2=C(C)C1(CC1)[C@@](C)(O)C3=O (some centres undefined) | -20.9% (active) |
| c1ccc2c(c1)CCN(NCCN1CCCC1)C2 | 86.7% |
| Cc1cc(N(CCNc2ccnc3cc(Cl)ccc23)Cc2cccs2)nc(Cl)n1 | 0.24% (active) |
| COc1cc(-c2nc(C(=O)Nc3ccc(C)cc3)nn2-c2ccc(F)c(F)c2)cc(OC)c1OC | 97.1% |
| O=C(Cn1c(=O)ccn(CCCCCCCCOc2ccc(Br)cc2)c1=O)Nc1ccc(Oc2ccc(Cl)cc2)cc1 | 47.8% |
| Cc1ccc(-c2cc3c(SCC(=O)Nc4cc(C(F)(F)F)ccc4Cl)nccn3n2)cc1 | 74.2% |
| CCCc1cc2cc(-n3nc(C)c4c3CC(C)(C)CC4=O)cc(NC3CCC(O)CC3)c2c(=O)[nH]1 (centres undefined) | 29.8% |
| COc1ccc(C(=O)c2cc(OC)c(OC)c(OC)c2)cc1/C=C/C(=O)c1ccc(F)cc1 | 79.7% |
| CC(C)=CCc1cc2c(cc1O)C1=C(C(=O)C3=C(C1=O)S(=O)(=O)CCN3)C(C=C(C)C)O2 (centres undefined) | -35.9% (active) |

| Structure (SMILES) | growth |
| --- | --- |
| CN1CCN(c2nc(NCCNc3ccnc4cc(Cl)ccc34)c3ccccc3n2)CC1 | 44.9% |
| COc1ccc(CCCc2c3[n+](cc4c(OC)c(OC)ccc24)CCc2cc4c(cc2-3)OCO4)cc1 | 47.4% |
| N#Cc1cc2[nH]c3ccc(OC(F)(F)F)cc3c2oc1=O | 83.7% |
| CCN1CCN(CCCN(C[C@H]2Cc3ccccc3CN2)[C@H]2CCCc3cccnc32)CC1 | 101% |
| Clc1ccc2c(NCCCNCc3ccc4c(c3)OCO4)ccnc2c1 | 72.7% |
| Cc1cc(N2CCOCC2)nc(N(CCNc2ccnc3cc(Cl)ccc23)Cc2cccs2)n1 | 35.4% |
| CCN1CCN(c2cc(C)nc(N(CCCNc3ccnc4cc(Cl)ccc34)Cc3ccc4c(c3)OCO4)n2)CC1 | 36.8% |
| COc1cc(-c2cc(-c3ccc(Nc4ccnc5cc(Cl)ccc45)cc3)nc(N3CCOCC3)n2)cc(OC)c1OC | 0.48% (active) |
| COC(=O)C1CCc2sc3ncnc(Nc4cn[nH]c4C(=O)Nc4ccc(CN5CCN(C)CC5)cc4)c3c21 (centres undefined) | -9.63% (active) |
| CO/C=C/C(=O)c1cc2cnc3c(=N)cc(NC(=O)C(C)C)c([nH]1)c23 | -11.9% (active) |
| CCN1CCN(c2nc(C)cc(N(CCNc3ccnc4cc(Cl)ccc34)Cc3ccc4c(c3)OCO4)n2)CC1 | 67.5% |
| N#CC(C#N)=NO | 92.7% |
| C=CC(=O)N(C)[C@H]1C[C@H]2OC(C)(C1OC)n1c3ccccc3c3c4c(c5c6ccccc6n2c5c31)C(=O)NC4 (some centres undefined) | 4.64% (active) |
| Cc1ccc(NC(=O)NC(=O)CSc2nc3ccccc3nc2C)cc1 | 42.6% |
| C=CCn1c(=O)c2cnc(Nc3ccc(N4CCN(C)CC4)cc3)nc2n1-c1cccc(C(C)(C)O)n1 | 2.22% (active) |
| Clc1ccc2c(NCCNc3nc(N4CCCC4)nc4ccccc34)ccnc2c1 | 11.4% |
| Clc1ccc(/C=C/c2cc(N3CCOCC3)c3cc(Cl)c(Cl)cc3n2)cc1 | 100% |
| Nc1ncnc2c1ccn2-c1cccc(NC(=O)c2ccc(N3CCOCC3)c(C(F)(F)F)c2)c1 | 49.8% |
| CC12O[C@H](C[C@@H](OC(=O)CCC(=O)O)[C@H]1O)n1c3ccccc3c3c4c(c5c6ccccc6n2c5c31)C(=O)NC4=O | 12.3% |
